Screens: PubChem BioAssay, several laboratories
Shown are actives, neighbours in structure and some others; about 5.2% of the full set was active somewhere.
SMARCA2 activ = increases SMARCA2 function in MMTV reporter cells; MG213 cells, MMTV-luciferase reporter, dexamethasone, overnight; activation, % at 9.1 µM; 370,000 tested, 1% active; AID 652017; in the data active = activation above about 7.8%
NadD inh = NadD (S. aureus) enzyme inhibition | AID 602399 | 360,000 tested, 0.78% active | inhibition, % at 20 µM | purified NadD enzyme, colorimetric absorbance read-out; in the data active = inhibition above about 26%
esBAF inh = inhibitors of esBAF chromatin remodeling in mouse ES cells | 350,000 tested, 2% active | AID 602393 | Bmi1-luciferase knock-in reporter, 24 h; 100% = twice the neutral-well signal | reporter increase, % at 12.5 µM; in the data active = activation above about 40%;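 also: a rise in the Bmi1 reporter signal indicates esBAF inhibition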
NR3A LBD binder = modulates the human NR3A ligand-binding domain; 340,000 tested, 2.5% active; NR3A LBD differential scanning fluorimetry, Tm shift; 0% = protein alone, 100% = glycine-bound protein; Tm shift relative to glycine control, % at 25 µM; AID 1259313;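 active = melting temperature shift of at least 10% of the positive control shift, at one fixed dose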
Vif inh = blocks HIV Vif function; inhibition, % at 7.49 µM; 340,000 tested, 0.35% active; HEK293T cells, Vif self-association by quenched fluorescence, imaging, 24 h; in the data active = inhibition above about 50%, passing the limit was not always enough
SKN-1 block = inhibitors of C. elegans SKN-1; C. elegans VP596 Pgst-4::GFP/RFP ratio, acrylamide-induced, 24 h; inhibition, % at 21.8 µM; 360,000 tested, 0.49% active; AID 624304;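 active = interference check ratio from 0.5 to 1.5 plus GFP to RFP signal ratio inhibition reaching or exceeding a fixed threshold, cut at about 30% in these data, passing the limit was not always enough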
SMARCA2 conf = SMARCA2 activation, confirmation screen | shares compounds with SMARCA2 activ | MG213 cells, MMTV-luciferase with dexamethasone, luminescence, overnight; MG213 cells expressing E1A, Rb sequestered; DMSO wells 0%, reference activator 100% | activation, % at 9.1 µM | 3,500 tested, 30% active | AID 652260;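 active = activation above its plate's cutoff, the mean activation of tested wells plus 3 SD, cut at about 7.9% in these data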
GAL4-VP16 Luc = counter-screen for SMARCA2 activators: GAL4-VP16 luciferase reporter activation; HEK293 GAL4-VP16 pG5luc reporter, luciferase luminescence; scaled: DMSO wells 0%, SAHA wells 100%; shares compounds with SMARCA2 activ; 3,500 tested, 41% active; AID 686939; activation, % at 9.1 µM;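 active = activation above the solvent-only control well mean plus 3 SD, averaged across control plates, cut at about 5.2% in these data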
Each line names hits and unclear results; the compound was inactive in the other large screens (follow-up assays come after a bar, where shown).

Cc1cccc(C(=O)NCCc2ccccc2)c1	SMARCA2 activ 10.7 | SMARCA2 conf inactive | GAL4-VP16 Luc 14.4
COC(=O)[C@H](C)NC(=O)Nc1ccc(OC)c(OC)c1	none
COCC(=O)N(C)C[C@H]1Oc2ncc(C#C[C@@H](C)O)cc2C(=O)N([C@H](C)CO)C[C@H]1C	none (no result: SMARCA2 activ, NadD inh, NR3A LBD binder, Vif inh, SKN-1 block)
CCCCc1ccc(-c2nc(-c3ccncc3)no2)cc1	none
O=[N+]([O-])c1cccc(/C([O-])=C(/C(=S)Nc2ccccc2)[n+]2ccccc2)c1	SMARCA2 activ 8.5 (no result: esBAF inh) | SMARCA2 conf inactive | GAL4-VP16 Luc 6.3
CCOc1ccccc1NS(=O)(=O)c1ccc2c(c1)n(C)c(=O)c(=O)n2C	SMARCA2 activ 12 (no result: esBAF inh) | SMARCA2 conf inactive | GAL4-VP16 Luc inactive
N=c1c2ccccc2nc2n1CCCCCCC2	SMARCA2 activ 9.0 (no result: NR3A LBD binder) | SMARCA2 conf inactive | GAL4-VP16 Luc inactive
CC1(NC(=S)Nc2ccc3ccccc3c2)CCS(=O)(=O)C1 (centres undefined)	none (no result: esBAF inh)
CCOC(=O)c1nc(S(C)(=O)=O)ncc1Cl	SMARCA2 activ 34 | SMARCA2 conf inactive | GAL4-VP16 Luc inactive
CN(C(=O)c1ccc(N2CCOCC2)c([N+](=O)[O-])c1)C1CCCCC1	none
Cc1noc(C)c1S(=O)(=O)N(C)C[C@@H]1OCCCC[C@@H](C)Oc2ccc(NS(=O)(=O)c3ccc(Cl)cc3)cc2C(=O)N([C@H](C)CO)C[C@H]1C	none (no result: SMARCA2 activ, NadD inh, NR3A LBD binder, Vif inh, SKN-1 block)
Cc1ccc(S(=O)(=O)Nc2ccc3c(c2)C(=O)N([C@H](C)CO)C[C@H](C)[C@H](CN(C)C(=O)Nc2ccccc2)O3)cc1	none (no result: SMARCA2 activ, NadD inh, NR3A LBD binder, Vif inh, SKN-1 block)
O=c1cc(-c2ccccc2)c2c(O)cc(O)cc2o1	none
COC(=O)/C(C#N)=C1/C=Cc2ccccc2N1	SMARCA2 activ 8.9 | SMARCA2 conf inactive | GAL4-VP16 Luc 8.3
Cc1ccc(NC(=O)C2(C)CCN2Cc2ccc(OC(C)C)cc2)cc1 (centres undefined)	none (no result: NR3A LBD binder)
O=c1c(O)c(-c2ccccc2)oc2ccccc12	none
CCNC(=O)CSc1nnc(-c2cccc(S(=O)(=O)N(CC)CC)c2)n1CCc1ccccc1	SMARCA2 activ 8.9 | SMARCA2 conf inactive | GAL4-VP16 Luc inactive
CN1C(=O)c2cc(NC(=O)c3cccc(F)c3)ccc2OC[C@@H]2O[C@@H](CC(=O)NC3CCC3)CC[C@@H]21	none (no result: SMARCA2 activ, NadD inh, NR3A LBD binder, Vif inh, SKN-1 block)
CCOc1ccc(OCc2cccc(C(=O)Nc3ccc(CN4CCCCC4)cc3)c2)cc1	SMARCA2 activ 12 (no result: esBAF inh) | SMARCA2 conf 14 | GAL4-VP16 Luc 10
CO[C@H]1CC[C@H]2CCN(C)C(=O)[C@H](C)[C@H](OC)CN(C)C(=O)c3cccc(C#N)c3OC[C@H]1O2	none (no result: SMARCA2 activ, NadD inh, NR3A LBD binder, Vif inh, SKN-1 block)
Cc1c(C)c2ccc(OCC(=O)Nc3ccccn3)cc2oc1=O	SMARCA2 activ 12 | SMARCA2 conf inactive | GAL4-VP16 Luc 5.6
C[C@H](CO)N1C[C@H](C)[C@@H](CN(C)C(=O)Nc2ccccc2)OCCCC[C@H](C)Oc2ccc(NC(=O)Cc3ccccc3)cc2C1=O	none (no result: SMARCA2 activ, NadD inh, NR3A LBD binder, Vif inh, SKN-1 block)
Cn1cnc(CCNC(=O)C[C@@H]2CC[C@H]3[C@@H](COC[C@H](O)CN3C(=O)Nc3ccc(Cl)cc3)O2)c1	none (no result: SMARCA2 activ, NadD inh, NR3A LBD binder, Vif inh, SKN-1 block)
Cc1noc(C)c1NC(=O)N(C)C[C@H]1Oc2ccc(NC(=O)Nc3cccc4ccccc34)cc2C(=O)N([C@H](C)CO)C[C@H]1C	none (no result: SMARCA2 activ, NadD inh, NR3A LBD binder, Vif inh, SKN-1 block)
O=C(COC(=O)Cn1cnc2ccccc21)Nc1cc(S(=O)(=O)N2CCOCC2)ccc1Cl	none
N#C/C(=C\c1ccc[nH]1)C(=O)Nc1ccccc1[N+](=O)[O-]	SMARCA2 activ 11, esBAF inh 63 | SMARCA2 conf 14 | GAL4-VP16 Luc 6.1
COCCNC(=O)c1ccc(-c2cn[nH]c2)c2ccoc12	none (no result: NR3A LBD binder)
CCOC(=O)c1cnc(-c2ccccc2O)nc1Cl	SMARCA2 activ 8.1 (no result: esBAF inh) | SMARCA2 conf inactive | GAL4-VP16 Luc inactive
COc1ccc2nc(NC(=O)c3c(C)noc3C)sc2c1	none
COc1ccc(C(=O)OCCc2ccc(O)cc2)cc1	SMARCA2 activ 9.2, esBAF inh 50 | SMARCA2 conf 8.6 | GAL4-VP16 Luc 12
Cc1ccc(S(=O)(=O)Nc2ccc3c(c2)C(=O)N([C@H](C)CO)C[C@@H](C)[C@H](CN(C)Cc2ccncc2)O3)cc1	none (no result: SMARCA2 activ, NadD inh, NR3A LBD binder, Vif inh, SKN-1 block)
O=c1c(-c2ccc(O)cc2O)coc2cc(O)cc(O)c12	none
CNc1cnn(-c2ccccc2)c(=O)c1Cl	none
COc1ccc(-n2nnnc2S(=O)(=O)Cc2ccc(C(=O)O)cc2)cc1	SMARCA2 activ 13.3 | SMARCA2 conf 15.2 | GAL4-VP16 Luc inactive
C[C@H]1CN([C@@H](C)CO)C(=O)c2cc(C#Cc3cccnc3)cnc2O[C@H]1CN(C)C(=O)CN(C)C	none (no result: SMARCA2 activ, NadD inh, NR3A LBD binder, Vif inh, SKN-1 block)
OCCNCc1ccc(-c2ccccc2)cc1	SMARCA2 activ 8.2 (no result: esBAF inh) | SMARCA2 conf inactive | GAL4-VP16 Luc inactive
